Assay results reported in the supplement of paper PMC10127200.
Counter-ions that a name gives are not always drawn.

How the values were obtained:
Experiment in all cases: Euclidean distance of Cell Painting phenotypic profile (signed KS, 77 features) to DMSO centroid (dimensionless distance); 5 or 10 uM (library dependent); higher = stronger phenotypic change vs DMSO (phenoactivity)
Conditions in all cases: 48 h
786-O = test system: 786-O
Outline: (§1)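 Five cancer lines, together with a healthy fibroblast line, received library compounds for 48 h at a library-dependent 10 or 5 uM and 0.1% DMSO final. Harmony then derived 77 features from confocal 20X images (9 fields/well) of the stained cells, scoring each as a signed Kolmogorov-Smirnov statistic against same-plate vehicle wells. After plate-position correction, correlation weighting and replicate averaging at the top dose, phenoactivity was taken as each profile's Euclidean distance to the median vehicle profile.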

A549 = test system: A549
Outline: as §1

DU145 = test system: DU145
Outline: as §1

FB = test system: FB
Outline: as §1

HEPG2 = test system: HEPG2
Outline: as §1

OVCAR4 = test system: OVCAR4
Outline: as §1

In the case of `CCC(CC)CC1(C(=O)Nc2ccccc2SC(=O)C(C)C)CCCCC1`, the Euclidean distance (786-O) is reported as 1.26, the Euclidean distance (A549) is reported as 1.07 and the Euclidean distance (DU145) is reported as 0.832. It also gave an Euclidean distance (FB) of 1, an Euclidean distance (HEPG2) of 0.428 and an Euclidean distance (OVCAR4) of 0.986.
Work on `CS(=O)(=O)c1ccc(-c2cnc(N)c(C(=O)Nc3ccccc3)n2)cc1` yielded an Euclidean distance (786-O) of 0.811, an Euclidean distance (A549) of 2.05 and an Euclidean distance (DU145) of 1.29. For the same compound, the Euclidean distance (FB) was 1.27, the Euclidean distance (HEPG2) was 1.07 and the Euclidean distance (OVCAR4) was 1.23.
In the case of `N#Cc1ccc2[nH]c(O)c(-c3ccc(CN4CCOCC4)cn3)c2c1`, the Euclidean distance (786-O) is reported as 3.45, the Euclidean distance (A549) is reported as 2.98 and the Euclidean distance (DU145) is reported as 2.02. The Euclidean distance (FB) was 1.79, the Euclidean distance (HEPG2) was 1.72 and the Euclidean distance (OVCAR4) was 3.02.
`O=C(CCCCCCNC(=O)c1cnc(N(c2ccccc2)c2ccccc2Cl)nc1)NO` [Citarinostat (ACY-241)] showed an Euclidean distance (786-O) of 1.92, an Euclidean distance (A549) of 2.05 and an Euclidean distance (DU145) of 2.16. It also gave an Euclidean distance (FB) of 3.07, an Euclidean distance (HEPG2) of 2.52 and an Euclidean distance (OVCAR4) of 1.75.
With `Cc1ccc(Nc2c(F)cccc2Cl)c(CC(=O)O)c1` [Lumiracoxib] the Euclidean distance (786-O) was 1.54, the Euclidean distance (A549) was 0.989 and the Euclidean distance (DU145) was 0.9. It also gave an Euclidean distance (FB) of 1.33, an Euclidean distance (HEPG2) of 0.549 and an Euclidean distance (OVCAR4) of 1.36.
`CCC(NC(C)C)C(O)c1ccc(O)c2[nH]c(=O)ccc12` (centres undefined) [Procaterol HCl] showed an Euclidean distance (786-O) of 1.23, an Euclidean distance (A549) of 1.55 and an Euclidean distance (DU145) of 0.791. For the same compound, the Euclidean distance (FB) was 0.891, the Euclidean distance (HEPG2) was 2.17 and the Euclidean distance (OVCAR4) was 1.67.
For `COc1cc2ncnc(Sc3nnc(C)s3)c2cc1OC`, the Euclidean distance (786-O) was 1.26, the Euclidean distance (A549) was 1.44 and the Euclidean distance (DU145) was 0.977. For the same compound, the Euclidean distance (FB) was 1.09, the Euclidean distance (HEPG2) was 2.45 and the Euclidean distance (OVCAR4) was 1.9.
With `COC(=O)[C@@H]1CC2=CC(=O)CC[C@]2(C)[C@@]23O[C@@H]2C[C@@]2(C)[C@@H](CC[C@@]24CCC(=O)O4)[C@H]13` [Eplerenone] the Euclidean distance (786-O) was 1.18, the Euclidean distance (A549) was 0.666 and the Euclidean distance (DU145) was 0.81. It also gave an Euclidean distance (FB) of 0.974, an Euclidean distance (HEPG2) of 1.38 and an Euclidean distance (OVCAR4) of 0.746.
`Cc1nc(Nc2ncc(C(=O)Nc3c(C)cccc3Cl)s2)cc(N2CCN(CCO)CC2)n1` [Dasatinib hydrochloride] showed an Euclidean distance (786-O) of 3.83, an Euclidean distance (A549) of 4.46 and an Euclidean distance (DU145) of 4.71. The Euclidean distance (FB) was 3.53, the Euclidean distance (HEPG2) was 2.21 and the Euclidean distance (OVCAR4) was 4.45.
Compound `COc1ccc(CCNCC(O)COc2cccc(C)c2)cc1OC` (centres undefined) [Bevantolol hydrochloride] has an Euclidean distance (786-O) of 1.02, an Euclidean distance (A549) of 0.717 and an Euclidean distance (DU145) of 1.07. The Euclidean distance (FB) was 1.21, the Euclidean distance (HEPG2) was 0.573 and the Euclidean distance (OVCAR4) was 1.03.
`COc1ccc(-c2coc3cc(O)ccc3c2=O)cc1` [Formononetin] was tested, and the Euclidean distance (786-O) was 0.921, the Euclidean distance (A549) was 0.857 and the Euclidean distance (DU145) was 0.599. For the same compound, the Euclidean distance (FB) was 1.07, the Euclidean distance (HEPG2) was 0.662 and the Euclidean distance (OVCAR4) was 1.13.
`Cn1c(=O)c(F)c(Nc2ccc(I)cc2F)c2c(=O)n(C[C@@H](O)CO)cnc21` gave an Euclidean distance (786-O) of 3.48, an Euclidean distance (A549) of 2.45 and an Euclidean distance (DU145) of 3.23. For the same compound, the Euclidean distance (FB) was 4.03, the Euclidean distance (HEPG2) was 2.21 and the Euclidean distance (OVCAR4) was 2.01.
With `C/C1=C2N=C(/C=C3N=C(/C(C)=C4\[N-]C(C(CC(N)=O)C4(C)CCC(=O)NCC(C)OP(=O)([O-])OC4C(CO)OC(n5cnc6cc(C)c(C)cc65)C4O)C4(C)N=C1C(CCC(N)=O)C4(C)CC(N)=O)C(CCC(N)=O)C\3(C)C)C(CCC(N)=O)C/2(C)CC(N)=O.[CH3-].[Co+3]` (centres undefined) [Methylcobalamin] the Euclidean distance (786-O) was 0.89, the Euclidean distance (A549) was 0.91 and the Euclidean distance (DU145) was 1.12. It also gave an Euclidean distance (FB) of 0.99, an Euclidean distance (HEPG2) of 1.02 and an Euclidean distance (OVCAR4) of 0.959.
With `CS(=O)(=O)CCNCc1ccc(-c2ccc3ncnc(Nc4ccc(OCc5cccc(F)c5)c(Cl)c4)c3c2)o1` [Lapatinib ditosylate monohydrate] the Euclidean distance (786-O) was 4.93, the Euclidean distance (A549) was 3.12 and the Euclidean distance (DU145) was 2.25. The Euclidean distance (FB) was 2.59, the Euclidean distance (HEPG2) was 3.3 and the Euclidean distance (OVCAR4) was 3.37.
`NS(=O)(=O)c1ccc(NC(=O)Nc2ccc(F)cc2)cc1` gave an Euclidean distance (786-O) of 0.711, an Euclidean distance (A549) of 1.08 and an Euclidean distance (DU145) of 1.36. For the same compound, the Euclidean distance (FB) was 1.37, the Euclidean distance (HEPG2) was 1.44 and the Euclidean distance (OVCAR4) was 0.718.
For `Nc1ccc(C(=O)Nc2cccc(-c3nc(N4CCOCC4)c4oc5ncccc5c4n3)c2)cn1`, the Euclidean distance (786-O) was 4.09, the Euclidean distance (A549) was 5.02 and the Euclidean distance (DU145) was 4.16. For the same compound, the Euclidean distance (FB) was 1.63, the Euclidean distance (HEPG2) was 3.45 and the Euclidean distance (OVCAR4) was 2.25.
`O=C(O)c1ccc2nc(-c3cc(Cl)cc(Cl)c3)oc2c1` [Tafamidis] was tested, and the Euclidean distance (786-O) was 1.52, the Euclidean distance (A549) was 0.941 and the Euclidean distance (DU145) was 1.1. The Euclidean distance (FB) was 0.77, the Euclidean distance (HEPG2) was 0.971 and the Euclidean distance (OVCAR4) was 1.21.
In the case of `Cc1[nH]c(/C=C2\C(=O)Nc3ccccc32)c(C)c1CCC(=O)O` [TSU-68 (SU6668. Orantinib)], the Euclidean distance (786-O) is reported as 0.704, the Euclidean distance (A549) is reported as 0.699 and the Euclidean distance (DU145) is reported as 0.85. The Euclidean distance (FB) was 0.825, the Euclidean distance (HEPG2) was 0.787 and the Euclidean distance (OVCAR4) was 0.814.
`C[C@H]1O[C@@H](O[C@H]2[C@@H](O)C[C@H](O[C@H]3[C@@H](O)C[C@H](O[C@H]4CC[C@@]5(C)[C@H](CC[C@@H]6[C@@H]5C[C@@H](O)[C@]5(C)[C@@H](C7=CC(=O)OC7)CC[C@]65O)C4)O[C@@H]3C)O[C@@H]2C)C[C@H](O)[C@@H]1O` [Digoxin] was tested, and the Euclidean distance (786-O) was 6.92, the Euclidean distance (A549) was 5.56 and the Euclidean distance (DU145) was 6.87. For the same compound, the Euclidean distance (FB) was 4.48, the Euclidean distance (HEPG2) was 3.09 and the Euclidean distance (OVCAR4) was 6.68.
In the case of `CN(C)CCCN1c2ccccc2Sc2ccccc21` [Promazine hydrochloride], the Euclidean distance (786-O) is reported as 1.46, the Euclidean distance (A549) is reported as 0.965 and the Euclidean distance (DU145) is reported as 2.09. It also gave an Euclidean distance (FB) of 1.9, an Euclidean distance (HEPG2) of 2.01 and an Euclidean distance (OVCAR4) of 1.58.
`CCOC(=O)[C@H](CCc1ccccc1)N[C@@H](C)C(=O)N1C(=O)N(C)C[C@H]1C(=O)O` [Imidapril HCl] was tested, and the Euclidean distance (786-O) was 0.604, the Euclidean distance (A549) was 0.657 and the Euclidean distance (DU145) was 0.965. It also gave an Euclidean distance (FB) of 1.1, an Euclidean distance (HEPG2) of 1.55 and an Euclidean distance (OVCAR4) of 1.05.
For `Cc1cnc(CNC(=O)c2c(=O)c3ccc(N4CCCN(C)CC4)nc3n3c2sc2ccccc23)cn1`, the Euclidean distance (786-O) was 2.93, the Euclidean distance (A549) was 3.26 and the Euclidean distance (DU145) was 2.7. The Euclidean distance (FB) was 3.86, the Euclidean distance (HEPG2) was 2.18 and the Euclidean distance (OVCAR4) was 3.31.
`NCCNc1ccc(NCCN)c2c1C(=O)c1ccncc1C2=O` [Pixantrone Maleate] was tested, and the Euclidean distance (786-O) was 4.41, the Euclidean distance (A549) was 3.32 and the Euclidean distance (DU145) was 3.46. For the same compound, the Euclidean distance (FB) was 4.14, the Euclidean distance (HEPG2) was 4.48 and the Euclidean distance (OVCAR4) was 3.49.
`O=C(NOCC1CC1)c1ccc(F)c(F)c1Nc1ccc(I)cc1Cl` showed an Euclidean distance (786-O) of 2.48, an Euclidean distance (A549) of 3.7 and an Euclidean distance (DU145) of 2.78. It also gave an Euclidean distance (FB) of 2.12, an Euclidean distance (HEPG2) of 2.22 and an Euclidean distance (OVCAR4) of 2.06.
